Assay results taken from PubChem BioAssay AID927 (National Center for Advancing Translational Sciences (NCATS), 2007).
Screen size: about 60,000 compounds; about 65 (0.1%) were called active. Calls come from the whole dose curve; as a rule, active = well fitted inhibition curve with a large enough effect; inconclusive = small, poorly fitted or top-dose-only effect; inactive = no such curve, though single readings can be large or run the other way. The sample as a whole holds a higher share of actives than the screen did. Non-standard residues stand in square brackets, D forms with d. Residues, ends and D or L forms follow the SMILES beside them. ξ: configuration not given here. ξV = CC(C)C(N)C(=O)O

What follows are molecules tested against Ubiquitin carboxyl-terminal hydrolase 2 (Homo sapiens) (UniProt O75604) (assay: qHTS Assay for Inhibitors of Ubiquitin-specific Protease USP2a). Settings: USP2a enzymatic assay; Potency: qHTS inhibition; series mostly up to 38.3 µM.
Source text: NIH Molecular Libraries Screening Centers Network [MLSCN]
NIH Chemical Genomics Center [NCGC]
PI Name: Nicholson, Ben. Progenra Inc, Malvern, PA
Homeostasis of cellular proteins is maintained through a combination of synthesis and degradation. The pathway that accounts for the majority of protein degradation is the ubiquitin-proteasomal pathway. Ubiquitin (Ub) is highly conserved in all cells and the generation of a multi-Ub chain typically targets proteins for degradation by the proteasome. However, ubiquitination is highly reversible and dynamic. Deubiquitination, the reverse process, is catalyzed through the action of enzymes referred to as isopeptidases or deubiquitinating enzymes (DUBs). This group of enzymes is collectively responsible for maintaining adequate pools of free ubiquitin and regulating the ubiquitination status of cellular proteins. The class of DUBs referred to as the ubiquitin-specific proteases (USP) family functions endoproteolytically to cleave Ub chains from a wide range of protein substrates. USP2a deubiquitinates fatty acid synthase (FASN) which has recently been identified as an emerging oncology target. To identify inhibitors of USP2a a cell-free assay was employed.
The reporter enzyme chosen is phospholipase A2 (PLA2), which has an absolute requirement for a free amino terminus. Thus, fusion of a UBL to the N-terminus of PLA2 inactivates PLA2. When the UBL-PLA2 reporter enzyme is cleaved by USP2, the activated reporter can subsequently act on its substrate, which is the commercially available NBD C6-HPC (Invitrogen). Thus, this coupled assay gives a fluorescent read-out, which is generated through the cleavage of the PLA2 reporter enzyme. The assay, developed by Progenra, Inc. uses Ub-PLA2 and USP2a at near equal and low (nM) amounts and has been licensed for sale by LifeSensors, Inc. as the Ub-IsoPro1 kit.
NCGC Assay Protocol Summary:
The assay buffer, prepared fresh at the day of the assay, contains 20mM Tris-HCl pH 8.0, 2mM CaCl2, 2mM beta-Mercaptoethanol, 0.1% DMSO. 3ul of 40nM (20nM final) USP2 core, which is stored on ice, is dispensed into a medium-binding black solid Kalypsys 1,536 well plate using the Kalypsys dispenser. The assay plate is then pinned with 23nL compound with the Kalypsys pintool in columns 5-48. The controls are pinned as follows: column 1&2 two-fold dilutions of 2M NEM in duplicate; column 3 DMSO; column 4 2M NEM (final concentration 38.2mM). The assay plate is incubated at RT for 30min. Subsequently, 3uL of 40nM (20nM final) Ub-PLA2 and 40uM (20uM final) NBD C6-HPC (stored on ice and protected from light) were dispensed into the plate using the Kalypsys dispenser. Plates were read immediately (0 Hour) on an Envision (Perkin Elmer) plate reader using the following wavelengths Ex 460nm /Em 535nm. Then, the assay plates were incubated for 2.5 hours and read again on the Envision using the same settings
Data were normalized to the to AC100 inhibition (NEM). Concentration-response curves were fitted to the normalized data and the concentration-response curves were then classified based on curve quality (r2), response magnitude and degree of measured activity. The time zero reading was used to flag fluorescence artifacts.
Keywords: ubiquitination, deubiquitination, proteases, profluorescent, MLSMR, MLSCN, NIH Roadmap, qHTS, NCGC
Note: nearly all actives have a fitted effect of over 60% in size.

Chain of Ubiquitin carboxyl-terminal hydrolase 2 (Homo sapiens) (O75604 whole entry, looked up): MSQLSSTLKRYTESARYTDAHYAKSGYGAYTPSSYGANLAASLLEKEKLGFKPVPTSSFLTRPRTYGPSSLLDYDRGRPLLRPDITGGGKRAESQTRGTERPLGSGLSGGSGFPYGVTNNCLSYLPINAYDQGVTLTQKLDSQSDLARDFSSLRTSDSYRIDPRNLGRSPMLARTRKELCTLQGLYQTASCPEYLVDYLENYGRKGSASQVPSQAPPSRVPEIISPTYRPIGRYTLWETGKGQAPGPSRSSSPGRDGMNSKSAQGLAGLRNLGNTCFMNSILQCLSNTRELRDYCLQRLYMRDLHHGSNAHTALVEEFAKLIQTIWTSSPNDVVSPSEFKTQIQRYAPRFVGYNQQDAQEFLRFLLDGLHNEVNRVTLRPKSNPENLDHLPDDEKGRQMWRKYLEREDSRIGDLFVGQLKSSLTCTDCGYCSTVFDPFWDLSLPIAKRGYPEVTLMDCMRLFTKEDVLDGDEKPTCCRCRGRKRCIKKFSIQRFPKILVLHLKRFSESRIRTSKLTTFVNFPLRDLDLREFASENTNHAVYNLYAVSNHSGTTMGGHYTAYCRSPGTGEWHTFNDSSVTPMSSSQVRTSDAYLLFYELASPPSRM

Activity change, negative = inhibition, inactive:
CC1O[C@@H](Oc2c(-c3ccc(O)c(O)c3)oc3cc(O)cc(O)c3c2=O)C(O)C(O)C1O (stereo not given in full)
CC(C)OCCCNC(=O)C1CC(=O)N(C2CCCCCCC2)C1 (stereo not given)
O=C(CSc1nnc(-c2cccs2)n1-c1ccccc1)N1CCN(C(=O)c2ccco2)CC1
COC1[C@H](OC(N)=O)C(O)[C@H](Oc2ccc3c(O)c(NC(=O)c4ccc(O)c(CC=C(C)C)c4)c(=O)oc3c2C)OC1(C)C (stereo not given in full)
Cc1cccc(-n2ncc3c(N4CCc5ccccc54)ncnc32)c1
COC(=O)[C@H](C)NC(=O)Nc1ccc(OC(F)(F)F)cc1
CC(=O)Nc1ccc(S(=O)(=O)N2CCC(N(C)CCC(C)C)CC2)cc1
COc1ccc2occ(C(=O)c3ccc(N=C(C)N(C)C)cc3)c2c1
CCOc1c(N2CCCCC2)c(=O)c1=O
C=C1C([C@@]2(C)C(OC(C)=O)CC(=O)O[C@@](C)(COC(C)=O)C2CC(=O)OC)C(OC=O)C(OC(=O)C(O)C(C)CC)[C@]2(C)C(c3ccoc3)CC(=O)C12O (stereo not given in full)
CCOC(=O)C1Cn2c(nc3c(c2=O)C(C)(CC)Cc2ccccc2-3)S1 (stereo not given)
CC(=O)OCC(=O)C1CCC2C3CCC4=CC(=O)CC[C@@]4(C)C3CC[C@]12C (stereo not given in full)
COC(=O)CC1C(C)(C)C(OC(C)=O)C2CC3=C4CC(=O)OC(c5ccoc5)[C@]4(C)CCC3[C@@]1(C)C2=O (stereo not given in full)
O=C(Cn1c(=O)sc2ccccc21)Nc1ccc2c(c1)OCCO2
COCCCN1C(=O)C(=O)/C(=C(/O)c2ccc3c(c2)CC(C)O3)C1c1cccnc1 (stereo not given)
CCOC(=O)C1C(=O)OC2(CCCC2)C1C(=O)OCC (stereo not given)
COC(=O)N1CCC[C@@]2(CCN(C(=O)NC(C)C)C2)C1
CN1CC(=O)N=C1N
CC(C)=CCC/C(C)=C/CC/C(C)=C/CC/C(C)=C/CO
CS(=O)(=O)N1CCC2(CC1)CN(Cc1cc(C(F)(F)F)cc(C(F)(F)F)c1)C2
COc1ccc(CNC2CCCCC2)cc1
C/C(=C\C(=O)c1ccc(Br)cc1)N1CCCCC1
CC1(C)OC2CC(=O)OC[C@@]23C1CC(=O)[C@]1(C)C3CC[C@@]2(C)C(c3ccoc3)OC(=O)C3O[C@@]321 (stereo not given in full)
CCN(CC)CCNC(=O)Cn1cnc2sc(C)c(S(=O)(=O)N3CCOCC3)c2c1=O
Cc1cccc2c3c(ccc12)C1=C(C(=O)C3=O)C(C)CO1 (stereo not given)
CCCn1c(=O)c2ccccc2n2c(SCC(=O)/C(C#N)=C(\C)N)nnc12
CCOc1ccccc1Nc1nnc(SCc2ccc(C(=O)OC)o2)s1
CCc1ccc2oc(=O)cc(CN3CCCCC3C)c2c1 (stereo not given)
CCC1CCCCN1C(=O)Nc1cccc(NC(=O)N2CCCCC2CC)c1 (stereo not given)
CSc1ccc(S(=O)(=O)Nc2cccc(F)c2)cc1
CCCCN(C)Cc1c(C)[nH]c2ccc(Cl)cc2c1=O
Cc1ccc(C)c(NC(=O)C2CC(=O)N(C(C)C)C2)c1 (stereo not given)
CN1CCC2(CC1)CCN(S(=O)(=O)c1ccccc1)CC2
Nc1nc2c(nc(Cl)n2C2OC(CO)C(O)C2O)c(=O)[nH]1 (stereo not given)
CCCn1c(O)c(CN2CCCC(C)C2)c(C)c(C#N)c1=O (stereo not given)
Cc1c(S(=O)(=O)O)oc2c1C(=O)C(=O)c1c-2ccc2c1CCCC2(C)C
CC(=O)N1CCN(CCN=CC2=C(O)CC(C)(C)CC2=O)CC1
O=C(C1=C(O)C(=O)N(Cc2ccccc2)C1c1cccnc1)c1ccco1 (stereo not given)
O=C(NCCCN1CCCCCC1)C1CC(=O)N(C2CCCC2)C1 (stereo not given)
CN1C(=O)C[C@H](c2ccccc2)C1=O -7.44% [at 17.1 µM]
Cc1ccc(N(C(=O)CC2NC(=O)NC2=O)C2(C(=O)NC3CCCC3)CCCCC2)cc1 (stereo not given)
COc1c(C(C)C)oc2cc3oc(=O)ccc3cc12
CCCCNc1nc2ccccc2nc1NS(=O)(=O)c1cccs1
CC1(C)OC2CC3C4CCC5=CC(=O)CCC5(C)C4(F)C(O)CC3(C)[C@]2(C(=O)CCl)O1 (stereo not given in full)
CSCCC(NC(=O)c1ccc(=O)n(C)n1)c1nc2ccccc2[nH]1 (stereo not given)
Cc1cc(=O)n2nc(N3CCCC(C(=O)N4CCN(C)CC4)C3)sc2n1 (stereo not given)
CC1(C)OC2CO[C@]3(COS(N)(=O)=O)OC(C)(C)OC3C2O1 (stereo not given in full)
CN1CCCC1CCO[C@@](C)(c1ccccc1)c1ccc(Cl)cc1 (stereo not given in full)
O=c1c(-c2cc(F)cc(F)c2)nc2cnc(Oc3ccccc3)nc2n1C[C@H]1CCCO1
S=C1SCN(CCN2CCOCC2)CN1Cc1ccccc1
Cc1nnc(SCCCn2c(N3CCCCC3)nc3c2c(=O)[nH]c(=O)n3C)s1
CC(=O)Nc1ccn(Cc2c(F)cccc2Cl)n1
CC1CC[C@@]23CCC4(C)[C@@]5(C)CCC6C(C)(C)C(O)CC[C@@]6(C)C5C=C[C@@]4(OC2=O)C3C1C (stereo not given in full)
Cc1nnc(SCC(=O)NCCOc2ccc(Cl)cc2)n1-c1ccccc1
CCC1(C)Cc2c(sc3nc4n(c(=O)c23)CCCS4)CO1 (stereo not given)
O/N=C1\CC2(Cc3nonc31)OCCO2
Cc1cc(NC(=O)CSc2nnc(-c3ccc(Cl)s3)o2)no1
O=C(O)C(O)[C@@](O)(Cc1ccc(O)cc1)C(=O)O (stereo not given in full)
O=C(NCc1ccc2c(c1)OCO2)c1cc2c(s1)CS(=O)(=O)C2
CCOC(=O)C1CCN(C(=O)Cc2c(C(=O)O)[nH]c3ccccc23)CC1
C=C(C)C1CC=C(CO)CC1 (stereo not given)
O=C(CN1CCOCC1)Nc1c(-c2ccccc2)c2cc(Br)ccc2[nH]c1=O
CCOC(=O)Cc1csc(NC(=O)C(C)(C)C)n1
Cc1ccc(NC(=O)C2CC(c3ccc(F)cc3)=NO2)cc1 (stereo not given)
COC1C[C@@H](O[C@@H]2C(C)C(=O)OC(C)C(C)C(O)C(C)C(=O)[C@@]3(CO3)CC(C)C(OC3OC(C)CC(N(C)C)C3O)C2C)OC(C)[C@@H]1O (stereo not given in full)
CC(=O)Oc1c2c(c3c(c1CC=C(C)C)O[C@@]14C(=CC5CC1C(C)(C)OC4(C/C=C(\C)C(=O)O)C5=O)C3=O)OC(C)(CCC=C(C)C)C=C2 (stereo not given in full)
COc1ccccc1CCn1c(=O)c(-c2cn(C)c3ccccc23)nc2cncnc21
CC1(C)C=CC(=O)[C@]2(C)C1CC(=O)[C@]1(C)C2CC[C@@]2(C)C(c3ccoc3)OC(=O)C3OC321 (stereo not given in full)
COc1cccc(C(CC(=O)NCCN2CCOCC2)NS(=O)(=O)c2ccc(C)cc2)c1OC (stereo not given)
CCN(CC)CCN1C(=O)C(=O)/C(=C(/O)c2ccccc2)C1c1ccccc1F (stereo not given)
O=C(NC1CCN(Cc2ccccc2)CC1)c1ccccc1F
O=C(Nc1ccc2c(c1)OCO2)C1CC(c2c(F)cccc2Cl)=NO1 (stereo not given)
O=C(c1cc(C(F)(F)F)cc(C(F)(F)F)c1)N1CCC2(CCCN(Cc3ccncc3)C2)CC1
CC1OC(OCC2OC(Oc3c(-c4ccc(O)c(O)c4)oc4cc(O)cc(O)c4c3=O)C(O)C(O)C2O)[C@@H](O)C(O)C1O (stereo not given in full)
CCN(Cc1ccncc1)C(=O)c1cccc(S(=O)(=O)N2CCOCC2)c1
CCN(CC)S(=O)(=O)c1ccc(NC(=O)CN(c2cccc(F)c2)S(C)(=O)=O)cc1
O=C1CCC(=O)N1CCOP1(=O)COc2ccccc2OC1
CC(=O)NC(C(=O)NCC(N)=O)C(C)C (stereo not given) (Ac-[ξV]-Gly-NH2)
c1csc(-c2cn3c(n2)SCC3)c1
CS(=O)(=O)N1CCC2(CCN(c3ccncc3)CC2)CC1
CC1(C)CC(=O)C=C(NCCCN2CCCC2=O)C1
CC1(C)CC(=O)C(C=NCCC2=CCCCC2)=C(O)C1 6.05% [at 7.66 µM]
CC(=NCc1ccco1)C1=C(O)c2ccccc2C1=O
Fc1cccc(/C=N\N=C/c2cccc(F)c2)c1
O=C1NS(=O)(=O)c2ccccc21
Cc1cc(=O)[nH]c(=S)[nH]1
COC(=O)[C@H](Cc1ccccc1)NC(=O)N1CC(C)OC(C)C1 (stereo not given in full)
CC(=O)NC1CC2CCCC(C1)N2CC(=O)Nc1ccccc1 (stereo not given)
FC(F)(F)c1ccccc1-c1nc(-n2ccnc2)c2ccccc2n1
CC(=O)OCC(=O)[C@@]1(O)CCC2C3CCC4=CC(=O)CC[C@@]4(C)[C@]3(F)C(O)C[C@]21C (stereo not given in full)
O=C1OC(C(O)CO)C(O)=C1O (stereo not given)
CC(=O)N1CCC2(CCCN(Cc3ccc(C#N)cc3)C2)CC1
O=C(O)C1CCN1C1CCCCC1 (stereo not given)
CC(C)(O)CCC(O)[C@@](C)(O)C1CC[C@]2(O)C3=CC(=O)C4CC(O)C(O)C[C@]4(C)C3CC[C@]12C (stereo not given in full)
Cc1oc(-c2ccccc2F)nc1CS(=O)(=O)CC(=O)NCCCN(C)C1CCCCC1
COc1nc(Oc2ccc(=O)n(C)n2)nc(N(C)C)n1
Cc1nonc1NC(=O)c1ccccc1Br
C=CCn1c(CSc2nc3ccccc3s2)nnc1SCC(=O)NCc1ccco1
O=C(O)c1ccc(COCC(F)(F)F)cc1
COc1ccc(OC)c(NC(=O)CSc2nc(N)c(-c3ccccc3)c(=O)[nH]2)c1
O=C(Oc1cc(OC(=O)c2ccccc2)c2c(c1)OC(c1ccc(OC(=O)c3ccccc3)c(OC(=O)c3ccccc3)c1)[C@@H](OC(=O)c1ccccc1)C2)c1ccccc1 (stereo not given in full)
CN(C)c1cc(N)c2ccccc2n1 (tested in a mixture with another compound)
Cn1c(=O)c2cn(-c3cccc4ccccc34)cc2n(C)c1=O
Nc1nc2[nH]c(=O)c(=O)[nH]c2c(=O)[nH]1
CC(C)C1=CC2=CC[C@@H]3[C@](C)(CO)CCC[C@]3(C)C2CC1 (stereo not given in full)
